# Screening data (PubChem)
# RAD52 inh: RAD52 DNA annealing inhibitors, primary screen, biochemical, FRET, single point, set 2; inhibition, % at 18.7 µM; DNA repair protein RAD52 homolog (Homo sapiens), P43351; 360,000 tested, 0.46% active; AID 651710, 2012; recombinant RAD52 DNA annealing, FRET fluorescence;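 active = every replicate showing at least 50% inhibition; inconclusive = mean inhibition at least 50% but not in every replicate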
# Target sequence (P43351 whole entry, looked up): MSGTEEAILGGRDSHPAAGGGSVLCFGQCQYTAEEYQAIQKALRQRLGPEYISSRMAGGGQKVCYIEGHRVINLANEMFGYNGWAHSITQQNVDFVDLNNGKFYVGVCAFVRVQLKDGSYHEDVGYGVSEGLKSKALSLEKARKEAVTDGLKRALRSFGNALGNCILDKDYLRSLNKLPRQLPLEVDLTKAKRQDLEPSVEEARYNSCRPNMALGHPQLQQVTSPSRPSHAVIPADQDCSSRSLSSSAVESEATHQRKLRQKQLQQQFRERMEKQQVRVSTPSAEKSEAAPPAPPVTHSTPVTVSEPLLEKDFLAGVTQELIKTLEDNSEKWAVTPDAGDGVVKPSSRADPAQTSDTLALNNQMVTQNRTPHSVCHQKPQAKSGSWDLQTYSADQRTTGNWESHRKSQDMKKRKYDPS
# Ecoli rRNA inh: reduced GFP signal of wild-type E. coli, primary screen, bacterial rRNA inhibitor project, GFP/RFP fluorescence, OD600, single point; E. coli WT GFP vs humanized-ribosome RFP mutants, 24 h; hits give low values; DMSO median 0, no signal -100; GFP signal change (wild-type ribosome), % (concentration not given with the values); 350,000 tested, 1.6% active; AID 720706, 2013;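 active = significant combined selectivity score with lowered wild-type GFP, culture density cut under 30%, mutant RFP and density less affected; inactive = any of these conditions unmet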
# MLL AF4-AF9 inh: inhibitors of AF4 peptide binding to AF9, primary screen, biochemical, AlphaScreen, biotin-AF4 peptide, FLAG-AF9, single point; Protein AF-9 (Homo sapiens), P42568; 350,000 tested, 0.47% active; inhibition, % at 10 µM; AID 651704, 2012;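 active = every replicate reaching a set inhibition limit, whatever the replicate mean, cut at about 25% in these data; inconclusive = mean inhibition reaches that limit but some replicates miss it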;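 note: 0% = plate neutral control median and 100% = total signal loss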
# NSD2 inh: NSD2 histone methyltransferase inhibitors, primary screen, biochemical, AlphaScreen, single concentration, set 2; 310,000 tested, 0.54% active; inhibition, % at 12.5 µM; Histone-lysine N-methyltransferase NSD2 (Homo sapiens), O96028; NSD2 peptide methylation, 120 min; in the data active = inhibition above about 50%
# CASP6 VEID inh: human caspase-6 inhibitors, primary screen, biochemical, VEID-R110 fluorescence, single point, set 2 | P55212 | purified caspase-6, Z-VEID-R110 cleavage fluorescence | inhibition, % at 12.5 µM | 350,000 tested, 0.53% active | AID 686996, 2013;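 active = mean inhibition across replicates at least about 35%, with every replicate also reaching that limit, limit read from the data; inconclusive = only one of the two criteria met; inactive = neither criterion met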;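 note: 0% = median of neutral control wells and 100% = no fluorescence left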
# DNA binder FP: DNA-binding compounds via dye displacement, dose response, artefact control for RAD52 inhibitor project, biochemical, fluorescence polarization, cherry-pick. Salmon sperm DNA/acridine orange FP displacement. 1,000 tested, 8% active. AC50, µM. AID 652128, 2013. shares compounds with RAD52 inh;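 active = fitted half-maximal concentration for signal loss at or below twice the highest dose tested, in every separate run, actives reach about 64 µM in these data; inconclusive = runs disagree, or flat partial signal loss, or poor fit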
# * = called active by the depositor; i = inactive; ? = inconclusive; . = no result given. Most compounds without a hit are left out; they make up all but 2.5% or so of the library.
SMILES,RAD52 inh,Ecoli rRNA inh,MLL AF4-AF9 inh,NSD2 inh,CASP6 VEID inh,DNA binder FP
CCOC(=O)C1=C2c3cc(OC)c(OC)cc3CC(C)(C)N2C(=O)C1=O,-18,-3,4,-1,3,.
Cc1c(CCOC(=O)c2cc([N+](=O)[O-])cc([N+](=O)[O-])c2)sc[n+]1CC(=O)c1ccc(Br)cc1,94*,-15,11,6,6,i
CN(C)CCCNC(=O)C(=O)Nc1cc2c3c(c1)CC(=O)N3CCC2,97*,6,7,14,-173,i
CCCN(CCC)CCCNC(=S)Nc1ccc2nc(N3CCCC3)cc(C)c2c1,92*,.,22,33,-120,i
CCC(=O)Nc1nnc(-c2ccc(Cl)s2)o1,-10,-17,-1,-1,2,.
CCN(C(=O)COC(=O)CNC(=O)c1cccc(C)c1)c1c(N)n(Cc2ccccc2)c(=O)[nH]c1=O,-6,7,-6,-5,4,.
CCOc1cc(NC(=O)c2ccccn2)c(OCC)cc1NC(=O)c1ccccc1,-8,10,1,0,0,.
CCOC(=O)N1CCN(C(=O)COc2cccc3c2CCN(Cc2ccccc2C)C3=O)CC1,.,.,.,-2,.,.
Cc1cccc(-c2nc(NCCCN(C)C)c3ccccc3n2)c1,84*,7,13,6,-152,i
COc1ccc(CNC(=O)C[C@@H]2C[C@@H]3c4cc(NC(=O)CC5CC5)ccc4O[C@@H]3[C@H](CO)O2)cc1,.,1,.,.,.,.
O=C(N/N=C/c1ccccc1O)c1cccc(C(F)(F)F)c1,.,.,.,-2,.,.
C1CCCCCC(NCCN2CCNCC2)CCCCC1,64*,-2,.,0,-26,i
Nc1c2c(nc3sc4c(c13)CCCCC4)CCCCC2,-13,13,5,-1,-1,.
Cc1ccc(C(=O)Nc2nccs2)cc1,-12,5,2,-1,0,.
CCCNC(=O)N1CC2(CCN(Cc3ccccn3)CC2)c2c(n(C)c3cc(OC)ccc23)[C@@H]1CO,7,0,-6,.,-2,.
CN[C@H]1C[C@H]2c3[nH]c4ccc(-c5cccc(C)c5)cc4c3CCN2C[C@H]1[C@H](C)O,58*,-57,40*,.,-9,i
Nc1ccc(NC(=O)CCN2CCOCC2)cc1,60*,24,-3,1,-15,i
Cc1cc(N2CCN(C)CC2)nc2ccc(NC(=S)NCc3cccs3)cc12,63*,-23*,.,.,-12,i
Cc1cc(N2CCN(C)CC2)nc2ccc(NC(=S)NCCC(C)C)cc12,61*,-12,18,9,-15,i
O=C(Cn1cnc([N+](=O)[O-])n1)c1ccccc1,-3,3,0,8,-3,.
COc1ccc2c3c(n(C)c2c1)[C@@H](CO)NCC31CN(C(=O)c2ccccc2)C1,.,2,-1,.,.,.
CC(=O)N1CC(=O)N2[C@@H](CO)[C@H](c3ccc(-c4ccncc4)cc3)[C@@H]2C1,.,4,.,.,.,.
Cc1cc(C(=O)Nc2cccc3c2O[C@H](CN(C)S(=O)(=O)c2ccc(Cl)cc2)[C@@H](C)CN([C@H](C)CO)C3=O)n(C)n1,-16,-1,-2,.,8,.
CN(C)CCCNc1nc2cc(-c3cnn(Cc4ccccc4)c3)sc2c(=O)n1C,59*,0,4,13,-16,i
CN(C)c1ccc2c(c1)[C@@H]1C[C@H](CC(=O)NCc3cccc(F)c3)O[C@@H](CO)[C@@H]1O2,-47,5,5,.,2,.
